Our source for the inhibition values is PubChem BioAssay AID449762 (Southern Research Specialized Biocontainment Screening …, 2010).

The structures appear in SMILES notation. Hit rate of the full screen: of about 330,000 compounds, about 1,900 (0.58%) were called active. Inconclusive results (about 4%) are left out. The list is a sample of the results. Potency and affinity values are given separately. Unmarked numbers belong to inactive results. Cut-off read from the data, not from the text of the source: inconclusive = inhibition above about 70% without an active follow-up result; inactive = below that.

This assay can be described thus: M. tuberculosis growth inhibition, HTS (AID 449762).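 Note: bacterial growth assessed after seven days of incubation.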 The settings on record: M. tuberculosis H37Rv growth inhibition, 7H9 media; at 25 µM; hits give high values.
Consider `CN1CCN(c2cc(-c3cc(O)c4ncccc4c3)ccn2)CC1`, for which the inhibition (as a rule, the relative decrease from the control value, in per cent) is 28.5%.
Turning to `CN(C)CCCNC(=O)c1ccc(-c2cc(O)c3ncccc3c2)cc1`, the inhibition is 3.92%.
For `CC1(c2cccc(Br)c2)NC(=O)N(CC(=O)NC2CCCCC2)C1=O` (stereo unspecified), the inhibition was 3%.
Regarding `CCCCN1C(=O)c2ccc(C(=O)OCC(=O)NCCc3ccc(S(N)(=O)=O)cc3)cc2C1=O`, the inhibition was -4.61%.
Take `O=C(NCC(c1cccs1)N1CCOCC1)c1cccc([N+](=O)[O-])c1` (stereo unspecified): the inhibition is -5.61%.
In the case of `O=C(NCC(c1cccs1)N1CCOCC1)c1ccc([N+](=O)[O-])cc1` (stereo unspecified) it was 2.63%.
As for `CCOc1ccc(NC(=O)CN(C)C(=O)Cc2ccsc2)cc1OCC`, the inhibition was -3.21%.
Regarding `CCOC(=O)Cn1cnc2c(nnn2-c2ccc(OC)cc2)c1=O`, the inhibition was -2.34%.
Take `CCOc1cc(/C=C2\N=C(C)OC2=O)cc(Cl)c1OCC(=O)OC`: the inhibition was -3.74%.
In the case of `O=C(C1CCCN1S(=O)(=O)c1cccc2nsnc12)N1CCCCCC1` (stereo unspecified), the inhibition is 2.56%.
In the case of `Cc1nnc(SCC(=O)NCc2ccc(F)cc2)[nH]c1=O` it was 0.54%.
Take `O=S(Cc1ccc(Br)cc1)Cc1nnc(SCc2c(Cl)cccc2Cl)n1-c1ccccc1` (stereo unspecified): the inhibition was -2.91%.
As for `O=S(Cc1ccc(Br)cc1)Cc1nnc(SCc2ccc(Br)cc2)n1-c1ccccc1` (stereo unspecified), the inhibition is 57%.
Regarding `CCOC(=O)c1ccc(S(=O)(=O)NNC(=O)Cc2csc(C)n2)cc1`, the inhibition was 1.7%.
For the compound `CCOc1ccc(CCNC(=O)c2cccc(S(=O)(=O)N3CC(C)OC(C)C3)c2)cc1OCC` (stereo unspecified), the inhibition was 2.57%.
As to `CC(=O)Nc1ccc(N2CCN(c3ccc(C(F)(F)F)cn3)CC2)nc1`, the inhibition was 17.9%.
Turning to `CC(C)(C)C(=O)Nc1ccc(N2CCN(c3ccc(C(F)(F)F)cn3)CC2)nc1`, the inhibition was -0.97%.
Consider `c1ccc(OCCCCn2cnc3ccccc32)cc1`, for which the inhibition is 4.06%.
`c1ccc2c(c1)ncn2CCCOc1ccc2c(c1)CCC2`: the inhibition is 68.5%.
On to `O=C(O)CCCC(=O)N1N=C(c2ccccc2)CC1c1ccc2nccnc2c1` (stereo unspecified), for which the inhibition is 0.01%.
As to `O=C(N/C(=C\c1cccc([N+](=O)[O-])c1)C(=O)N1CCCCC1)c1cccs1`, the inhibition was -1.22%.
In the case of `COCC(=O)NC(c1ccccc1)c1ccccc1`, the inhibition was 1.57%.
Under `CCN1CCN(C(c2ccc(OC)cc2)C(O)C(=O)c2c[nH]c3ccccc23)CC1` (stereo unspecified) stands 1.81%; under `O=C(c1c[nH]c2ccccc12)C(O)C(c1ccccc1)N1CCOCC1` (stereo unspecified), -0.62%; under `CCOc1ccccc1C(C(=O)NC1CCCCC1)N(C(=O)c1csnn1)C1CC1` (stereo unspecified), -6.88%.
`CC1(C)CC(=O)c2c(O)cc(OCc3ccc([N+](=O)[O-])cc3)cc2O1`: the inhibition is 8.3%.
On to `COC(=O)c1ccc(COc2cc(O)c3c(c2)OC(C)(C)CC3=O)cc1`, for which the inhibition is 20.4%.
Consider `N=C(c1ccc([N+](=O)[O-])cc1)N1CCCCC1`, for which the inhibition is 8.06%.
`O=C1CCN(Cc2ccccc2)CCN1CCSc1ccccc1`: the inhibition is -0.68%.
Under `CCOc1ccccc1N(CC(=O)Nc1ccc2c(c1)OCO2)S(C)(=O)=O` stands -15.7%.
For the compound `O=C(Nc1cc(-c2nc3ncccc3o2)ccc1Cl)c1ccc([N+](=O)[O-])o1`, the inhibition was -1.99%.
With `COc1ccc(C(=O)Nc2cccc(-c3nc4ncccc4o3)c2C)cc1`, the inhibition was 2.93%.
As to `COc1ccc(N2C(=O)C3C(C2=O)C3(c2ccccc2)c2ccccc2)cc1` (stereo unspecified), the inhibition is 1.86%.
In the case of `COc1ccc(N2C(=O)C3C4c5ccccc5C(C=Nc5ccc(C)cc5C)(c5ccccc54)C3C2=O)cc1` (stereo unspecified) it was 36.6%; in that of `Cn1c(=O)c2c(nc3n2CC(O)CN3c2ccc(O)cc2)n(C)c1=O` (stereo unspecified), -2.83%; in that of `CCc1cccc2c(C(=S)N3CCOCC3)c[nH]c12`, 3.01%.
Turning to `CCc1cccc2c(C(=O)COC(=O)c3ccc(O)cc3)c[nH]c12`, the inhibition was -5.92%.
Take `CCc1cccc2c(=O)c(C(=O)NCCN3CCOCC3)c[nH]c12`: the inhibition is -3.32%.
Take `CCc1cccc2c(C(=O)COC(=O)c3ccccc3)c[nH]c12`: the inhibition was 0.69%.
In the case of `O=C(NCc1ccccc1)c1cccc(Br)n1`, the inhibition was 2.81%.
Regarding `CC(C)n1cc(CNC(=O)C2CCC(=O)N(Cc3ccccc3F)C2)cn1` (stereo unspecified), the inhibition was 5.12%.
Take `O=C(OCc1ccc([N+](=O)[O-])cc1)C1CC(=O)N(Cc2ccccc2)C1` (stereo unspecified): the inhibition is 6.8%.
In the case of `COCCN(C(=O)c1cccc(N2C(=O)CCC2=O)c1)c1nc(-c2ccc([N+](=O)[O-])cc2)cs1` it was 31.4%.
Take `Cc1cc(C)n(CCC(=O)N=Nc2c(O)[nH]c3ccccc23)n1`: the inhibition is 3.85%.
For the compound `CCC1CCCCN1CCCNC(=O)CSc1nc2nc(C)c(Cc3ccccc3Cl)c(C)n2n1` (stereo unspecified), the inhibition was 4.72%.
Under `COc1ccccc1N1CCN(/N=C\c2ccccc2)CC1` stands 4.03%; under `Cc1ccc(N2CCN(/N=C/C(Cl)=C/c3ccccc3)CC2)cc1`, 4.03%; under `O=C(Nc1ccc2c3c(cccc13)CC2)c1cccc([N+](=O)[O-])c1`, -7.19%.
Consider `Cc1c(C(=O)Nc2ccc3c4c(cccc24)CC3)cccc1[N+](=O)[O-]`, for which the inhibition is 27.6%.
Turning to `COc1ccc(-c2cc(C)no2)cc1S(=O)(=O)N1CCN(C(=O)c2ccco2)CC1`, the inhibition is -7.17%.
In the case of `CC(C)Cc1ccc(C(C)C(=N)N)cc1` (stereo unspecified) it was 6.85%; in that of `COc1ccc(CCN=C(N)C(C)c2ccccc2)cc1OC` (stereo unspecified), -10.7%; in that of `CCOC(=O)c1c(-c2ccc(OC)cc2)csc1NC(=O)CSc1ccccc1`, 3.36%.
Turning to `CCOC(=O)c1c(-c2ccc(Cl)cc2)csc1NC(=O)CNCc1ccco1`, the inhibition was 3.78%.
Turning to `COC(=O)c1c(NC(=O)C(C)C)sc(C(=O)N2CCOCC2)c1C`, the inhibition was -8.29%.
With `COC(=O)c1c(NC(C)=O)sc(C(=O)N2CCOCC2)c1C`, the inhibition was 2.88%.
With `S=C(NCc1ccncc1)Nc1cc(Cl)cc(Cl)c1`, the inhibition was 69.9%.
Take `O=C(CCc1nnc(CCCCc2ccccc2)o1)NCCC1CCCCO1` (stereo unspecified): the inhibition is -2.58%.
`COC(c1ccccc1)c1nnc(CCC(=O)N(C)CCCC2CCCC2)o1` (stereo unspecified): the inhibition was 3.33%.
In the case of `O=C(CCc1nnc(CCCc2ccccc2)o1)NCCc1ccccc1`, the inhibition was 3.96%.
Regarding `CN(C(=O)CCc1nnc(-c2ccc(-c3ccccc3)cc2)o1)C1CCOCC1`, the inhibition was -8.56%.
